Results as given in PubChem BioAssay AID2441 (National Center for Advancing Translational Sciences (NCATS), 2010).
The other results are listed elsewhere or left out. Inconclusive results are not listed. Active and inactive are the calls of the source. Calls follow the shape of the dose curve; as a rule, active = well fitted inhibition curve with a large enough effect; inconclusive = small, poorly fitted or top-dose-only effect; inactive = flat fitted curve, though single readings scatter.

Experiment: Cell cycle validation with wells to cells screening paradigm
Settings: HeLa cell cycle G2/M arrest, Hoechst DNA content imaging
Description: Understanding cell cycle regulation is a critical component in combating various diseases such as cancer. Proper execution of cell cycle activity is essential for processes such as cell growth, DNA replication, and mitosis and surveillance mechanisms function as cell cycle checkpoints at the G1, S, and G2/M phases. Thus, profiling agents which disrupt cancer cell division represents a large effort in oncology-based studies. Compound-induced cell cycle perturbations can be analyzed through changes in specific cell cycle phase markers, such as DNA content, using high content screening. […] Furthermore, recent imaging based studies have performed cell cycle analysis following compound treatment where phenotypic fingerprints for phases of the cell cycle were determined or concentration-response based testing of selected compounds and drugs was used to measure a phenotypic profile in a dose-dependent manner. […]
Reagents: 70% EtOH, Hoechst Stain, PBS Controls: 7.6 uM (final starting concentration) Vinblastine and 38.3 uM (final starting concentration) nocodazole were dispensed into columns 1 and 2, respectively, and titrated 1:2 in DMSO (16-point in duplicate). […] Plates were read on the Acumen eX3 system and concentration response curves were generated after the readings. […]

| Compound | Potency |
| --- | --- |
| O=c1cc(-c2ccccc2)[nH]c2nc(Cl)ccc12 | 2000 nM (active) |
